Bioassay records as filed in PubChem.
ALDH1A1 inh – blocks purified human ALDH1A1 activity; Purified ALDH1A1, NADH fluorescence, propionaldehyde substrate; Potency, µM (doses to about 75.3 µM), usual class: inhibitors; 220,000 compounds, 7.3% hits; AID 1030
HPGD inh – HPGD (human) dehydrogenase inhibition | 150,000 compounds, 4.3% hits | P15428 | purified HPGD, NADH fluorescence kinetic, PGE2 substrate | Potency, µM, hits mostly inhibitors
Target sequence (P15428 whole entry, looked up): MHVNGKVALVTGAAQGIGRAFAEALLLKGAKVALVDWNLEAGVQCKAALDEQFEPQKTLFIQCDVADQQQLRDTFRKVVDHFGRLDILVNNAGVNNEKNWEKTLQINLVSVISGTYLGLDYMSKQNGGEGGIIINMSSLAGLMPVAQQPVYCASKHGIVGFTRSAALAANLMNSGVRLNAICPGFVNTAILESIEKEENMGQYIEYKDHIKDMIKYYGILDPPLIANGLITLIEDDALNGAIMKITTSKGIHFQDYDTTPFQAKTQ
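NADH formation kinetics: reaction with 30 uM PGE2 and 1 mM NAD+ (final), 20 nM enzyme, Tris-HCl pH 8 with Tween 20, after 15 min compound preincubation at room temperature. Fluorescence change, last versus first of five reads.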
PNC assembly inh – inhibitors of perinucleolar compartment assembly. PC3M PTB-GFP, PNC prevalence imaging, 16 h; stronger effect = lower value. activity change (PNC), negative = inhibition, % at 10 µM. 140,000 compounds, 3.1% hits. AID 2417;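 active = readout at or below -70, meaning at least 70% loss of cells showing the perinucleolar compartment, a nuclear body marking cancer cells; inconclusive = readout between -30 and a set limit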
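PC3M cells stably expressing PTB-GFP, 750–1000 cells/well, treated 16 h at 37 °C with compound (23 nl of library stock), in duplicate. After paraformaldehyde fixation and Hoechst stain, imaged at 20x; PNC prevalence scored by image analysis.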
LMNA splice mod – modulators of lamin A splicing; Potency, µM (series often up to 46.1 µM), usual class: inhibitors; AID 1487; HeLa LMNA splicing GFP/RFP minigene ratio, 48 h; 200,000 compounds, 0.01% hits; active = well fitted inhibition curve with a large enough effect in the signal ratio, with a control signal flat, not every such curve was filed as active; inconclusive = small, poorly fitted or top-dose-only effect, or effect the other way, or a change in a side signal; the % refers to the signal ratio
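S3 HeLa stable clones carrying a lamin A-EGFP splicing minigene plus DsRed2 were seeded at 600 cells/well in Opti-MEM with 2% FBS, pin-dosed and incubated 48 h at 37°C. Acumen cytometry (488 nm) gave the GFP/RFP total-intensity ratio.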
12-hLO inh – 12-hLO (ALOX12) enzyme inhibition. purified 12-hLO, xylenol orange hydroperoxide absorbance. Potency, µM (series often up to 57.1 µM), usual class: inhibitors. 150,000 compounds, 0.12% hits. AID 1452; active = well fitted inhibition curve with a large enough effect; inconclusive = small, poorly fitted or top-dose-only effect; note: nearly all actives have a fitted effect of over 55% in size
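Hydroperoxide formation by human 12-lipoxygenase from 40 uM arachidonic acid was followed colorimetrically via ferric-xylenol orange complex, using the 573/405 nm absorbance ratio. Enzyme concentration was 150 nM, with 30 min reaction at room temperature.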
A number is an active result; n = inactive; u = inconclusive; x = not tested or not shown; [ ] = remark or other dose. A selection: hits, their analogues and other compounds. The true share with any hit is near 10%. Unless noted, calls come from the whole dose curve; as a rule, active = well fitted inhibition curve with a large enough effect (not every such curve was filed as active); inconclusive = small, poorly fitted or top-dose-only effect, or another doubt; inactive = no such curve, though single readings can be large or run the other way.

SMILES	ALDH1A1 inh	HPGD inh	PNC assembly inh	LMNA splice mod	12-hLO inh
CCc1cccc(CC)c1NC(=O)CO/N=C(\C)c1cccs1	n	0.63µM	n	n	n
O=C(C1=C[C@H](C2CCCCC2)C[C@H](OCc2ccc(CO)cc2)O1)N1CCN(Cc2ccccc2)CC1	14µM	x	x	x	x
COc1ccc(-n2cc(C(=O)N(CCN(C)C)Cc3ccccc3)c3ccccc3c2=O)cc1	x	x	x	n	x
CCN(Cc1nc(-c2ccc(OC)cc2)oc1C)S(=O)(=O)c1ccc(Cl)cc1	x	x	x	n	x
CCCNC(=O)c1ccc2nc(-c3ccccc3)c(-c3ccccc3)nc2c1	u	u	u	n	n
Clc1ccccc1-c1ccc2ncnc(NCCN3CCOCC3)c2c1	n	x	x	u	x
CC(C)NC(=O)NC(=O)COC(=O)Cc1ccsc1	14µM	n	n	n	n
Clc1ccc(OCc2nn3c(C4CCCCC4)nnc3s2)cc1	18µM	20µM	n	n	n
O=C(NCC1CCCO1)C(c1ccncc1)N(Cc1ccc(F)cc1)C(=O)CN1C(=O)c2ccccc2S1(=O)=O (stereo not drawn)	13µM	n	n	n	n
Cc1nc(NCC2CCCO2)[nH]c(=O)c1CCC(C)C (stereo not drawn)	n	n	n	n	n
Clc1cccc(-c2nn3c(Cn4cnc5ccccc54)nnc3s2)c1	10µM	25µM	u	u	n
COc1ccc(-c2[nH]ncc2CN(CCO)Cc2cccs2)c(F)c1	u	x	x	n	x
C=CCn1c(COC)nnc1SCC(=O)c1ccc(F)cc1	11.2µM	n	u	n	n
COc1ccc(NC(=O)c2ccc3c(c2)NC(=O)CO3)cc1OC	n	x	x	n	x
Nc1ncc(S(=O)(=O)NCc2cccc(Cl)c2)cn1	x	x	x	n	x
COc1ccc(N2C(=O)c3ccccc3C2=O)cc1	n	x	x	n	x
c1ccc(C2Oc3ccccc3C3CC(c4cccs4)=NN32)cc1 (stereo not drawn)	13µM	u	n	u	n
CCC(=O)Nc1ccc(Br)cn1	n	x	x	n	x
CN(C)S(=O)(=O)c1ccc(NC(=S)NC(=O)c2ccc(Br)o2)cc1	13µM	x	x	x	x
CCCN(CCC)C(=O)[C@@H](CCC(=O)O)NC(=O)c1ccccc1	n	n	x	u	n
CC(C)C[C@H](NC(=O)c1nc[nH]c1C(=O)N(C)Cc1ccccc1)C(=O)OC(C)(C)C	7.9µM	x	x	x	x
CCOC(=O)N1CCC(NC(=O)CSc2cc(=O)n(C)c3ccccc23)CC1	n	x	u	n	n
CC1(C)CC2CC(C)(CN2C(=O)CN2C(=O)c3ccccc3C2=O)C1 (stereo not drawn)	n	n	u	n	n
Cc1c(C(=O)N2CCCC2)sc(NC(=O)c2cccs2)c1C#N	n	n	n	n	n
COC(=O)N1CCC2(CC1)CN(c1ccncc1)C2	n	n	x	x	n
SMILES	ALDH1A1 inh	HPGD inh	PNC assembly inh	LMNA splice mod	12-hLO inh
O=C(O)c1ccccc1N/N=C\c1ccnc2ccccc12	u	13µM	n	n	n
O=C(NNc1nc2c(F)cc(F)cc2s1)C1COc2ccccc2O1 (stereo not drawn)	n	x	x	x	x
COc1ccc2[nH]cc(C(=O)CN3CCN(C4CCCCC4)CC3)c2c1	25.1µM	n	n	n	n
Cc1ccc(C(=O)OCC(=O)Nc2ccccc2)cc1NC(=O)c1ccco1	n	n	n	n	n
COCc1cc(C)nc(SCC(=O)c2ccc(O)c(O)c2)c1C#N	n	16µM	n	u	n
Cc1cc(C)nc(N/N=C/C2=C(N3CCOCC3)C(=C\c3ccc(Cl)cc3)/CC2)n1	16µM	n	n	u	n
COc1cccc(/C=N/Nc2ncnc3scc(-c4ccccc4)c23)c1O	n	20µM	-101	u	n
Cc1cc(C(=O)C(=O)N(C)C)c(C)n1-c1ccc(Cl)cc1	n	x	x	n[9.22 µM]	x
CC1(C)Cc2nc3sc4c(SCC(=O)NCc5ccco5)ncnc4c3cc2CO1	8.9µM	14µM	u	u	n
Cc1cccc(CNc2ccnc(-c3ccoc3)n2)c1	13µM	u	x	n	n
COc1ccc(C2C(=O)N(C3CCC(C)CC3)CC(=O)N2CCC2=CCCCC2)cc1OC (stereo not drawn)	x	x	x	n	x
Clc1ccc(Cc2nn3c(Cn4nnc5ccccc54)nnc3s2)cc1	22µM	22µM	u	n	n
COc1ccc(N=C2C(=Nc3ccc(OC)cc3)N(c3ccccc3)C(=S)N2C(=O)c2ccc(Cl)cc2)cc1	u	n	-100	n	n
CCOc1cccc2cc(C(=O)Nc3ccccc3-c3ccccc3)c(=O)oc12	0.14µM	n	n	n	n
CCCN1C(=O)/C(=C/c2cc(C)n(C)c2C)SC1=Nc1ccc(OC)cc1	2µM	n	n	n	n
O=c1cc(CSc2nc3ccccc3[nH]2)c2ccccc2[nH]1	n	7.9µM	u	n	n
CCc1ccc(NC(=S)NC2CCN(Cc3ccccc3)CC2)cc1	20µM	n	n	u	n
Cc1nc2c(sc3nc4c(cc32)COC(C)(C)C4)c(=O)n1CC(=O)NCc1ccco1	u	u	u	n	n
CCCCOCCOCCOCc1cc2c(cc1CCC)OCO2	10µM	n	x	u	n
O=C(CSc1n[nH]c(-c2ccccc2Br)n1)NCCN1C(=O)CSC1=O	n	x	n	n	n
O=S(=O)(Nc1ccc(-n2cccc2)cc1)c1ccc(F)cc1	10µM	x	x	x	x
O=C(c1cccnc1)N1c2ccccc2Sc2ccccc21	n	x	x	x	x
Cc1cc2cc(C(c3nnnn3Cc3ccco3)N3CCc4ccccc43)c(=O)[nH]c2cc1C (stereo not drawn)	7.9µM	x	n	n	u
CCCC(=O)Nc1nc(-c2ccc(OC)cc2)cs1	n	n	n	u	n
N#C/C(=N\Nc1ccccc1Cl)C(=O)c1ccccc1	n	28µM	n	n	n
SMILES	ALDH1A1 inh	HPGD inh	PNC assembly inh	LMNA splice mod	12-hLO inh
CN(C)CCN(C(=O)c1ccc(N2C(=O)CCC2=O)cc1)c1nc2cc3c(cc2s1)OCCO3	28µM	x	x	n	x
O=C(CSc1nc2c([nH]c3ccccc32)c(=O)n1-c1ccccc1)N1CCOCC1	2.5µM	n	u	n	n
CNc1nc(-c2ccc3c(c2)CCN3C(=O)CC(C)(C)C)c(C)s1	n	x	x	x	x
CCOCCn1cnc2sc(C(=O)Nc3nc(C)c(C(=O)OCC)s3)c(C)c2c1=O	n	n	-81.7	n	n
CCCCOCCCNC(=O)c1ccc2c(c1)OCO2	n	25µM	n	n	n
COc1ccc(C)cc1NS(=O)(=O)c1cnc(N)nc1	x	x	x	n	x
CCN(CC)c1ccc(NC(=O)CSc2ccsc2[N+](=O)[O-])c(C)c1	15µM	13µM	n	u	n
CC(=O)Nc1ccc(-c2csc(NC(C)c3ccccc3)n2)cc1 (stereo not drawn)	18µM	x	x	x	x
CC(=O)Nc1ccc2c(c1)/C(=C/c1ccc([N+](C)(C)C)cc1)c1ccccc1-2	n[13.5 µM]	n	x	x	n[11.4 µM]
O=C(Nc1ccccc1)C1=C[C@@H](C2CCCCC2)C[C@@H](OCc2ccc(CO)cc2)O1	4.5µM	x	x	x	x
